Hit rate of the full screen: of about 5,500 compounds, about 2,000 (36%) were called active. Not shown: some 18% with an inconclusive outcome. Cut-off read from the data, not from the text of the source: active = normalized growth mostly below about 0.91 (no sharp cut-off); inconclusive = no clear call, values can overlap the other calls; inactive = mostly above about 0.92. Some of the results follow.
Assay: chemical genetic growth profiling, strain panel (AID 1159580);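 note: tested at 20 µM; growth read once vehicle control cultures reached saturation at 30 °C; 1 = growth at the plate median or of vehicle wells; lower values mean less growth of the strain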
Conditions: growth OD

Measured: normalized growth

CC(=O)O[C@@H]1CC2C(C)(C)[C@H](O)C=C[C@]2(C)C2CC[C@]3(C)C(=CC(=O)O[C@H]3c3ccoc3)[C@@]21C (stereo partly specified)
inactive: S. cerevisiae deletion strains, locus YAL021C, strain ccr4, active compounds read low 0.971 | S. cerevisiae deletion strains, locus YAL026C, strain drs2, active compounds read low 0.983 | S. cerevisiae deletion strains, locus YAL030W, strain snc1, active compounds read low 0.974 | S. cerevisiae deletion strains, locus YBL061C, strain skt5, active compounds read low 0.987 | S. cerevisiae deletion strains, locus YBR009C, strain hhf1, active compounds read low 0.984 | S. cerevisiae deletion strains, locus YBR021W, strain FUR4, active compounds read low 0.987 | S. cerevisiae deletion strains, locus YBR023C, strain chs3, active compounds read low 0.993 | S. cerevisiae deletion strains, locus YBR171W, strain sec66, active compounds read low 0.988 | S. cerevisiae deletion strains, locus YBR229C, strain ROT2, active compounds read low 0.996 | S. cerevisiae deletion strains, locus YBR231C, strain swc5, active compounds read low 0.99 | S. cerevisiae deletion strains, locus YBR279W, strain paf1, active compounds read low 0.99 | S. cerevisiae deletion strains, locus YCL011C, strain gbp2, active compounds read low 0.996 | S. cerevisiae deletion strains, locus YCL016C, strain dcc1, active compounds read low 0.995 | S. cerevisiae deletion strains, locus YCL029C, strain bik1, active compounds read low 1.01 | S. cerevisiae deletion strains, locus YCL061C, strain MRC1, active compounds read low 1 | S. cerevisiae deletion strains, locus YCL069W, strain vba3, active compounds read low 0.994 | S. cerevisiae deletion strains, locus YCR088W, strain abp1, active compounds read low 0.983 | S. cerevisiae deletion strains, locus YDL005C, strain med2, active compounds read low 0.967 | S. cerevisiae deletion strains, locus YDL035C, strain GPR1, active compounds read low 1.03 | S. cerevisiae deletion strains, locus YDL040C, strain nat1, active compounds read low 0.983 | S. cerevisiae deletion strains, locus YDL074C, strain BRE1, active compounds read low 0.999 | S. cerevisiae deletion strains, locus YDL101C, strain DUN1, active compounds read low 1.01 | S. cerevisiae deletion strains, locus YDL185W, strain tfp1, active compounds read low 1.01 | S. cerevisiae deletion strains, locus YDL192W, strain arf1, active compounds read low 1.01 | S. cerevisiae deletion strains, locus YDR001C, strain nth1, active compounds read low 0.976 | S. cerevisiae deletion strains, locus YDR069C, strain doa4, active compounds read low 0.978 | S. cerevisiae deletion strains, locus YDR101C, strain arx1, active compounds read low 1.02 | S. cerevisiae deletion strains, locus YDR137W, strain rgp1, active compounds read low 0.956 | S. cerevisiae deletion strains, locus YDR159W, strain sac3, active compounds read low 0.962 | S. cerevisiae deletion strains, locus YDR162C, strain NBP2, active compounds read low 1.02 | S. cerevisiae deletion strains, locus YDR195W, strain ref2 0.969 | S. cerevisiae deletion strains, locus YDR297W, strain sur2, active compounds read low 0.973 | S. cerevisiae deletion strains, locus YDR318W, strain mcm21, active compounds read low 1 | S. cerevisiae deletion strains, locus YDR334W, strain swr1, active compounds read low 0.972 | S. cerevisiae deletion strains, locus YDR335W, strain msn5, active compounds read low 0.975 | S. cerevisiae deletion strains, locus YDR388W, active compounds read low 1 | S. cerevisiae deletion strains, locus YDR392W, strain spt3, active compounds read low 0.989 | S. cerevisiae deletion strains, locus YDR502C, strain sam2, active compounds read low 1.01 | S. cerevisiae deletion strains, locus YEL003W, strain gim4, active compounds read low 0.985 | S. cerevisiae deletion strains, locus YEL037C, strain rad23, active compounds read low 0.984 | S. cerevisiae deletion strains, locus YEL061C, strain CIN8 (second series), active compounds read low 0.988 | S. cerevisiae deletion strains, locus YEL061C, strain CIN8, active compounds read low 1 | S. cerevisiae deletion strains, locus YER015W, strain faa2, active compounds read low 0.991 | S. cerevisiae deletion strains, locus YER016W, strain bim1, active compounds read low 0.993 | S. cerevisiae deletion strains, locus YER110C, active compounds read low 0.996 | S. cerevisiae deletion strains, locus YER111C, strain swi4, active compounds read low 0.975 | S. cerevisiae deletion strains, locus YER155C, strain BEM2 (second series), active compounds read low 0.985 | S. cerevisiae deletion strains, locus YER155C, strain BEM2, active compounds read low 0.997 | S. cerevisiae deletion strains, locus YER167W, strain BCK2, active compounds read low 1.01 | S. cerevisiae deletion strains, locus YFR010W, strain ubp6, active compounds read low 0.97 | S. cerevisiae deletion strains, locus YGL078C, strain dbp3, active compounds read low 1 | S. cerevisiae deletion strains, locus YGL086W, strain mad1, active compounds read low 0.993 | S. cerevisiae deletion strains, locus YGL167C, strain pmr1, active compounds read low 0.987 | S. cerevisiae deletion strains, locus YGL173C, strain kem1, active compounds read low 0.977 | S. cerevisiae deletion strains, locus YGL227W, strain vid30, active compounds read low 0.989 | S. cerevisiae deletion strains, locus YGL240W, strain doc1, active compounds read low 0.993 | S. cerevisiae deletion strains, locus YGL248W, strain PDE1, active compounds read low 1.01 | S. cerevisiae deletion strains, locus YGL253W, strain hxk2, active compounds read low 0.985 | S. cerevisiae deletion strains, locus YGR135W, strain pre9, active compounds read low 1 | S. cerevisiae deletion strains, locus YGR229C, strain SMI1, active compounds read low 1.04 | S. cerevisiae deletion strains, locus YGR252W, strain gcn5, active compounds read low 0.97 | S. cerevisiae deletion strains, locus YHR013C, strain ard1, active compounds read low 0.98 | S. cerevisiae deletion strains, locus YHR027C, strain rpn1, active compounds read low 0.994 | S. cerevisiae deletion strains, locus YHR030C, strain SLT2, active compounds read low 1.01 | S. cerevisiae deletion strains, locus YHR079C, strain IRE1 (second series), active compounds read low 1 | S. cerevisiae deletion strains, locus YHR094C, strain hxt1, active compounds read low 1 | S. cerevisiae deletion strains, locus YHR129C, strain ARP1, active compounds read low 1.01 | S. cerevisiae deletion strains, locus YHR142W, strain chs7, active compounds read low 0.993 | S. cerevisiae deletion strains, locus YHR200W, strain rpn10, active compounds read low 1 | S. cerevisiae deletion strains, locus YIL066C, strain RNR3, active compounds read low 1 | S. cerevisiae deletion strains, locus YIL073C, strain SPO22, active compounds read low 1.01 | S. cerevisiae deletion strains, locus YIL125W, strain kgd1, active compounds read low 0.99 | S. cerevisiae deletion strains, locus YIR030C, strain dcg1, active compounds read low 0.997 | S. cerevisiae deletion strains, locus YJL092W, strain hpr5, active compounds read low 0.984 | S. cerevisiae deletion strains, locus YJL095W, strain BCK1 (second series), active compounds read low 0.981 | S. cerevisiae deletion strains, locus YJL095W, strain BCK1, active compounds read low 1.02 | S. cerevisiae deletion strains, locus YJL115W, strain asf1, active compounds read low 0.964 | S. cerevisiae deletion strains, locus YJL129C, strain trk1, active compounds read low 0.988 | S. cerevisiae deletion strains, locus YJL134W, strain LCB3, active compounds read low 1.01 | S. cerevisiae deletion strains, locus YJL154C, strain vps35, active compounds read low 0.981 | S. cerevisiae deletion strains, locus YJL164C, strain tpk1, active compounds read low 0.991 | S. cerevisiae deletion strains, locus YJL166W, strain qcr8, active compounds read low 0.993 | S. cerevisiae deletion strains, locus YJL168C, strain set2, active compounds read low 0.99 | S. cerevisiae deletion strains, locus YJL187C, strain SWE1 (second series), active compounds read low 1.01 | S. cerevisiae deletion strains, locus YJL187C, strain SWE1, active compounds read low 0.986 | S. cerevisiae deletion strains, locus YKL009W, strain mrt4, active compounds read low 0.993 | S. cerevisiae deletion strains, locus YKL068W, active compounds read low 1.01 | S. cerevisiae deletion strains, locus YKL085W, strain MDH1 (second series), active compounds read low 0.997 | S. cerevisiae deletion strains, locus YKL085W, strain MDH1, active compounds read low 0.997 | S. cerevisiae deletion strains, locus YKL160W, strain elf1, active compounds read low 0.992 | S. cerevisiae deletion strains, locus YKL190W, strain CNB1, active compounds read low 1.01 | S. cerevisiae deletion strains, locus YKR001C, strain vps1, active compounds read low 1 | S. cerevisiae deletion strains, locus YKR026C, strain gcn3, active compounds read low 0.99 | S. cerevisiae deletion strains, locus YKR091W, strain srl3, active compounds read low 0.99 | S. cerevisiae deletion strains, locus YLL001W, strain dnm1, active compounds read low 0.983 | S. cerevisiae deletion strains, locus YLL026W, active compounds read low 0.987 | S. cerevisiae deletion strains, locus YLL041C, strain sdh2, active compounds read low 0.985 | S. cerevisiae deletion strains, locus YLR027C, strain aat2, active compounds read low 0.979 | S. cerevisiae deletion strains, locus YLR039C, strain RIC1, active compounds read low 1.07 | S. cerevisiae deletion strains, locus YLR058C, strain SHM2, active compounds read low 1 | S. cerevisiae deletion strains, locus YLR102C, strain apc9, active compounds read low 0.998 | S. cerevisiae deletion strains, locus YLR221C, strain rsa3, active compounds read low 0.993 | S. cerevisiae deletion strains, locus YLR258W, strain gsy2, active compounds read low 0.998 | S. cerevisiae deletion strains, locus YLR262C, strain YPT6 (second series), active compounds read low 0.978 | S. cerevisiae deletion strains, locus YLR268W, strain sec22, active compounds read low 0.997 | S. cerevisiae deletion strains, locus YLR320W, strain mms22, active compounds read low 0.991 | S. cerevisiae deletion strains, locus YLR342W, strain FKS1 (second series), active compounds read low 1.01 | S. cerevisiae deletion strains, locus YLR342W, strain FKS1, active compounds read low 0.991 | S. cerevisiae deletion strains, locus YLR357W, strain rsc2, active compounds read low 0.947 | S. cerevisiae deletion strains, locus YLR370C, strain arc18, active compounds read low 0.992 | S. cerevisiae deletion strains, locus YLR371W, strain rom2, active compounds read low 1 | S. cerevisiae deletion strains, locus YLR384C, strain iki3, active compounds read low 1 | S. cerevisiae deletion strains, locus YLR418C, strain cdc73, active compounds read low 0.98 | S. cerevisiae deletion strains, locus YML016C, strain PPZ1, active compounds read low 1 | S. cerevisiae deletion strains, locus YML032C, strain rad52, active compounds read low 0.991 | S. cerevisiae deletion strains, locus YML120C, strain ndi1, active compounds read low 0.994 | S. cerevisiae deletion strains, locus YML124C, strain tub3, active compounds read low 1 | S. cerevisiae deletion strains, locus YMR058W, strain fet3, active compounds read low 0.974 | S. cerevisiae deletion strains, locus YMR078C, strain ctf18, active compounds read low 0.992 | S. cerevisiae deletion strains, locus YMR125W, strain sto1, active compounds read low 0.978 | S. cerevisiae deletion strains, locus YMR129W, active compounds read low 0.999 | S. cerevisiae deletion strains, locus YMR205C, strain PFK2, active compounds read low 0.98 | S. cerevisiae deletion strains, locus YMR223W, strain ubp8, active compounds read low 1 | S. cerevisiae deletion strains, locus YMR231W, strain pep5, active compounds read low 0.967 | S. cerevisiae deletion strains, locus YMR307W, strain GAS1, active compounds read low 0.99 | S. cerevisiae deletion strains, locus YNL067W, strain RPL9B, active compounds read low 1.02 | S. cerevisiae deletion strains, locus YNL071W, strain lat1, active compounds read low 0.991 | S. cerevisiae deletion strains, locus YNL128W, strain TEP1, active compounds read low 1.02 | S. cerevisiae deletion strains, locus YNL209W, strain ssb2, active compounds read low 0.998 | S. cerevisiae deletion strains, locus YNL233W, strain BNI4, active compounds read low 1.02 | S. cerevisiae deletion strains, locus YNL248C, strain rpa49, active compounds read low 0.966 | S. cerevisiae deletion strains, locus YNL250W, strain rad50, active compounds read low 0.996 | S. cerevisiae deletion strains, locus YNL271C, strain bni1, active compounds read low 1 | S. cerevisiae deletion strains, locus YNL298W, strain CLA4, active compounds read low 1.01 | S. cerevisiae deletion strains, locus YNL307C, strain MCK1, active compounds read low 0.995 | S. cerevisiae deletion strains, locus YNL322C, strain KRE1 (second series), active compounds read low 1 | S. cerevisiae deletion strains, locus YNL322C, strain KRE1, active compounds read low 1.01 | S. cerevisiae deletion strains, locus YNR049C, strain mso1, active compounds read low 0.987 | S. cerevisiae deletion strains, locus YNR052C, strain pop2, active compounds read low 0.995 | S. cerevisiae deletion strains, locus YOL012C, strain htz1 1.25 | S. cerevisiae deletion strains, locus YOL147C, strain pex11, active compounds read low 0.996 | S. cerevisiae deletion strains, locus YOR001W, strain rrp6, active compounds read low 0.984 | S. cerevisiae deletion strains, locus YOR061W, strain CKA2, active compounds read low 0.997 | S. cerevisiae deletion strains, locus YOR069W, strain VPS5, active compounds read low 1 | S. cerevisiae deletion strains, locus YOR070C, strain gyp1, active compounds read low 1.01 | S. cerevisiae deletion strains, locus YOR080W, strain dia2, active compounds read low 0.995 | S. cerevisiae deletion strains, locus YOR083W, strain WHI5, active compounds read low 0.994 | S. cerevisiae deletion strains, locus YOR106W, strain vam3, active compounds read low 0.99 | S. cerevisiae deletion strains, locus YOR136W, strain idh2, active compounds read low 1 | S. cerevisiae deletion strains, locus YOR144C, strain elg1, active compounds read low 0.999 | S. cerevisiae deletion strains, locus YOR184W, strain ser1, active compounds read low 1.01 | S. cerevisiae deletion strains, locus YOR265W, strain rbl2, active compounds read low 0.979 | S. cerevisiae deletion strains, locus YOR270C, strain vph1, active compounds read low 0.914 | S. cerevisiae deletion strains, locus YOR290C, strain snf2, active compounds read low 1 | S. cerevisiae deletion strains, locus YOR316C, strain cot1, active compounds read low 0.999 | S. cerevisiae deletion strains, locus YPL051W, strain arl3, active compounds read low 0.995 | S. cerevisiae deletion strains, locus YPL078C, strain atp4, active compounds read low 0.989 | S. cerevisiae deletion strains, locus YPL106C, strain sse1, active compounds read low 0.998 | S. cerevisiae deletion strains, locus YPL240C, strain hsp82, active compounds read low 0.995 | S. cerevisiae deletion strains, locus YPL241C, strain CIN2, active compounds read low 1.01 | S. cerevisiae deletion strains, locus YPR119W, strain clb2, active compounds read low 0.994 | S. cerevisiae deletion strains, locus YPR141C, strain kar3, active compounds read low 0.993 | S. cerevisiae deletion strains, locus YPR163C, strain tif3, active compounds read low 0.994 | S. cerevisiae deletion strains, locus YPR167C, strain met16, active compounds read low 0.996 | S. cerevisiae deletion strains, strain wtn01, active compounds read low 1 | S. cerevisiae strains, strain wild type, active compounds read low 1.02
